Experimental data reported in PubChem BioAssay AID686978 (National Center for Advancing Translational Sciences (NCATS), 2013).
About 64,000 (15%) of roughly 420,000 compounds were called active. Not shown: some 27% with an inconclusive outcome. The call rests on the fitted dose curve; in most records, active means well fitted inhibition curve with a large enough effect; inconclusive means small, poorly fitted or top-dose-only effect; inactive means flat fitted curve, though single readings scatter. A selection follows. Entries that show only a call come without a potency.
Potency means the concentration at half of the fitted maximal effect.

Assay: qHTS for Inhibitors of human tyrosyl-DNA phosphodiesterase 1 (TDP1): qHTS in cells in absence of CPT; further: nearly all actives have a fitted effect of over 55% in size
Conditions: DT40 Tdp1-/- hTDP1 cells, no CPT, ATP luminescence, 48 h; activity change, negative = growth inhibition: at 46.2 µM (top of the series)
In short: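 Luminescent ATP content (CellTiter-Glo) served as the growth readout. Knockout chicken DT40 cells expressing human TDP1 were exposed to compounds without camptothecin for a minimum 48 hr at 37 °C.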
With `CCn1ccnc1CN(C)Cc1nc(-c2ccc3c(c2)OCO3)no1` the Potency was “inactive”.
With `COc1ccc(CCNC(=O)COc2ccc3c(c2)OCO3)cc1` the Potency was “inactive”.
In the case of `COC(=O)CC1Oc2ccccc2-n2cc(-c3ccccc3)nc21` (configuration not stated), the Potency was 20.6 µM (active).
For `CCCCC(=O)Nc1ccc(C(=O)NCCCn2ccnc2)cc1`, the Potency was “inactive”.
In the case of `O=S(=O)(NCc1cccnc1)c1ccc(Cl)nc1`, the Potency was “inactive”.
With `Cc1ccc(S(=O)(=O)c2c[nH]c3ccc(C)cc3c2=O)cc1` the Potency was “inactive”.
For `COCC(=O)Nc1cc(C(=O)OC)cc(C(=O)OC)c1`, the Potency was “inactive”.
In the case of `COc1ccc(S(=O)(=O)N2CCC(C(=O)NCCC(=O)NCc3cccc(OC)c3)CC2)cc1`, the Potency was “inactive”.
In the case of `CCOc1cc(/C=C2\C(=N)N3N=C(C)SC3=NC2=O)ccc1OCCOc1ccccc1`, the Potency was “inactive”.
In the case of `CCOc1ccccc1C(=O)NCCCn1ccnc1`, the Potency was “inactive”.
With `Cc1c(NC(=S)Nc2ccccc2)c(=O)n(-c2ccccc2)n1C` the Potency was “inactive”.
With `CC1CC1C(=O)OCC(=O)Nc1cccc(F)c1` (configuration not stated) the Potency was “inactive”.
In the case of `COc1ccc(-n2nnnc2SCC(=O)NCc2cccs2)cc1`, the Potency was “inactive”.
In the case of `COc1ccc(OC)c(NC(=O)CN2CCN(C(=O)c3ccco3)CC2)c1`, the Potency was “inactive”.
With `Cc1ccn2c(=O)c(C(=O)NCCC3=CCCCC3)c(O)nc2c1` the Potency was 20.6 µM (active).
With `CCCNC(=O)c1ccc(Cl)c(Cl)c1` the Potency was “inactive”.
In the case of `Cc1cn(C2OC[C@@H](O)[C@@H]2CO)c(=O)[nH]c1=O` (some centres not stated), the Potency was “inactive”.
For `O=C(OCCO)c1cc(Cl)c(C(=O)OCCO)cc1Cl`, the Potency was “inactive”.
In the case of `CC(C)C(NC(=O)c1cccc(S(=O)(=O)N2CCOCC2)c1)C(=O)NCCc1ccccn1` (configuration not stated), the Potency was “inactive”.
With `Cc1oc(-c2ccccc2F)nc1CS(=O)CC(=O)NCCN1CCCCC1C` (configuration not stated) the Potency was “inactive”.
For `CC(C)(C)NC(=O)CN(C(=O)c1ccc(Cl)nc1)c1cccc2ccccc12`, the Potency was “inactive”.
In the case of `COc1ccc(C(=O)O/N=C(\N)c2ccccn2)cc1[N+](=O)[O-]`, the Potency was “inactive”.
For `O=C(NCCc1ccccc1)c1ccc(NC2=NC3CS(=O)(=O)CC3S2)cc1` (configuration not stated), the Potency was “inactive”.
In the case of `Cc1ccc(S(=O)(=O)NCc2csc(C)n2)c(C)c1`, the Potency was “inactive”.
For `Cc1cc(C)nc(Nc2cc([N+](=O)[O-])ccc2C)n1`, the Potency was “inactive”.
For `Cc1c(NS(=O)(=O)c2ccc(Cl)cc2)c(=O)n(-c2ccccc2)n1C`, the Potency was “inactive”.
For `Cc1ccc(Cl)cc1N1CCN(C(=O)c2cnc3c(-c4ccc(F)cc4)c(C)nn3c2C)CC1`, the Potency was “inactive”.
In the case of `O=C(CCN1C(=O)C2C3C=CC(C3)C2C1=O)Nc1ccccc1F` (configuration not stated), the Potency was “inactive”.
In the case of `CC1O[C@@H](Oc2c(-c3ccc(O)c(O)c3)oc3cc(O)cc(O)c3c2=O)C(O)C(O)C1O` (some centres not stated), the Potency was “inactive”.
With `Cc1cc(O)ccc1-c1cnc2ccccc2n1` the Potency was “inactive”.
In the case of `CCCCn1c(SCC(=O)NCCc2ccc(OC)c(OC)c2)nc2c1c(=O)n(C)c(=O)n2C`, the Potency was “inactive”.
For `O=C1/C(=C/c2cccs2)CCc2ccccc21`, the Potency was “inactive”.
For `Cc1cnc(CNc2nc(-c3cccnc3)nc3ccccc23)cn1`, the Potency was “inactive”.
In the case of `C(=Nc1ccc(/C=C/c2ccnc3ccccc23)cc1)c1cc2c3c(c1)CCCN3CCC2`, the Potency was 11.2 µM (active).
With `C=CCOc1cccc(CNCc2cccnc2)c1` the Potency was “inactive”.
With `CC1CC(c2ccccc2)n2nc(NC(=O)c3cccs3)nc2N1` (configuration not stated) the Potency was “inactive”.
In the case of `CCNC(=O)c1c(O)c2cccc3c2n(c1=O)CC3`, the Potency was 23.1 µM (active).
With `COc1cc2nc(NCC(C)c3ccccc3)n3nc(-c4ccccc4)nc3c2cc1OC` (configuration not stated) the Potency was 13 µM (active).
In the case of `CN(C)c1ccc(C(CC(=O)O)C(=O)O)cc1` (configuration not stated), the Potency was “inactive”.
In the case of `COc1cc(C(=O)N2CCN(C(=O)COc3cccc(C)c3)CC2)cc(OC)c1OC`, the Potency was “inactive”.
For `OCc1ccc(OCCCOc2cccc3cccnc23)cc1`, the Potency was “inactive”.
With `Cc1cc(=O)oc(C)c1C(=O)N1CCCCC1` the Potency was “inactive”.
For `CC(=O)c1ccc(Cc2ncc(C(F)(F)F)cc2Cl)s1`, the Potency was “inactive”.
For `CSC1=NCCN1C(=O)c1ccc(S(=O)(=O)N2CCOCC2)cc1`, the Potency was “inactive”.
For `NS(=O)(=O)c1ccc(NC(=O)/C=C/c2ccccc2Cl)cc1`, the Potency was “inactive”.
For `Cc1ccc(S(=O)(=O)CCC(=O)OCc2ccccc2)cc1`, the Potency was “inactive”.
With `Cc1cccc(NC(=O)Cn2c(C(F)(F)F)nc3ccccc32)c1C` the Potency was “inactive”.
In the case of `CC1CCc2sc(C(=O)NCC(c3ccco3)N3CCCCC3)cc2C1` (configuration not stated), the Potency was 10.3 µM (active).
In the case of `O=c1cccc(-c2ccc(Br)cc2)o1`, the Potency was “inactive”.
In the case of `O=C(c1ccccc1)c1ccc2nc(N3CCCCC3)c3nncn3c2c1`, the Potency was 13 µM (active).
In the case of `CC(C)(C)C(=O)Nc1c(Br)c(C2CC2)nn1-c1ccccc1`, the Potency was “inactive”.
For `COc1ccccc1C(=O)NC(=S)NC12CC3CC(CC(C3)C1)C2`, the Potency was “inactive”.
In the case of `Cn1cnnc1Sc1ccc(S(C)(=O)=O)cc1[N+](=O)[O-]`, the Potency was “inactive”.
With `COc1ccc(N2C(=O)CC(SC(C)C)C2=O)cc1` (configuration not stated) the Potency was “inactive”.
In the case of `O=c1c2ccccc2c(-c2ccccc2)nn1-c1ccccn1`, the Potency was “inactive”.
With `CN(CC(=O)Nc1ccc(S(=O)(=O)N2CCCC2)cc1)Cc1ccc(Cl)c(Cl)c1` the Potency was 18.4 µM (active).
With `COc1ccc(-c2nc3cc([N+](=O)[O-])ccc3o2)cc1OC` the Potency was “inactive”.
With `Cc1ccc(NNC(=O)C2CCC2)cc1C` the Potency was “inactive”.
In the case of `C[C@@H]1O[C@@H](OC[C@H]2O[C@@H](Oc3c(-c4cccc(O)c4O)oc4cc(O)cc(O)c4c3=O)[C@H](O)[C@@H](O)[C@@H]2O)[C@H](O)[C@H](O)[C@H]1O`, the Potency was “inactive”.
For `O=C(CSc1cccc[n+]1[O-])c1ccc(-c2ccccc2)cc1`, the Potency was 0.82 µM (active).
For `Cc1cc(/C=C2/SC(=O)N(CC(=O)N3CCCC3)C2=O)ccc1N1CCOCC1`, the Potency was 23.1 µM (active).
In the case of `C=CCn1c(SCC(=O)NCCCO)nc2sc3c(c2c1=O)CCC3`, the Potency was “inactive”.
For `CCOC(=O)c1ccc(N2C(=O)CC(N3CC(C)OC(C)C3)C2=O)cc1` (configuration not stated), the Potency was “inactive”.
With `COC(=O)c1[nH]c2cccc(C)c2c1NC(=O)CN1CCCc2ccccc21` the Potency was 20.6 µM (active).
In the case of `Cc1ccc(C(=O)N/C(=C/c2cccnc2)C(=O)O)cc1`, the Potency was “inactive”.
For `Cc1c(C(=O)NCc2ccccc2Br)oc2ccc3c(c12)C(=O)CC(C)(C)O3`, the Potency was 16.4 µM (active).
For `S=c1[nH]nc(CSCc2ccc(Cl)cc2Cl)n1-c1ccccc1`, the Potency was 15.8 µM (active).
In the case of `CC(=O)c1c(OCC(=O)N(C)C2CCCCC2)ccc2c(C)cc(=O)oc12`, the Potency was “inactive”.
In the case of `O=C(CN1C(=O)CSC1=O)N1CCCC(Nc2ccc(F)cc2)C1` (configuration not stated), the Potency was “inactive”.
For `O=C(Nc1ccc(S(=O)(=O)Nc2nccs2)cc1)c1cc(=O)[nH]c2ccccc12`, the Potency was “inactive”.
In the case of `c1ccc(Nc2n[nH]nc2-c2ccccc2)cc1`, the Potency was “inactive”.
In the case of `Cn1ccnc1SCC(=O)Nc1ccc2c(c1)OCCO2`, the Potency was “inactive”.
For `CCCc1ccc(C(=O)[C@@H]2[C@@H](C(C)=O)N3c4ccc(F)cc4C=C[C@@H]3[C@@]23C(=O)Nc2ccccc23)cc1`, the Potency was 18.4 µM (active).
In the case of `C=CC(C1=CC(=O)C=CC1=O)c1ccc(O)cc1` (configuration not stated), the Potency was 1.84 µM (active).
With `CCCS(=O)(=O)N1CCC(n2c(C(F)(F)F)nc3cccnc32)CC1` the Potency was 5.17 µM (active).
In the case of `CC1CCCCC1NC(=O)COC(=O)Cc1ccc(Br)cc1` (configuration not stated), the Potency was “inactive”.
For `CCCCOc1ccc(CON(C(C)=O)C(C)=O)cc1Cl`, the Potency was “inactive”.
For `CCOC(=O)N1CCN(C(=O)c2cn(C)c3ccc(S(=O)(=O)N(CC)CC)cc3c2=O)CC1`, the Potency was “inactive”.
With `COc1cccc(C(NC(C)=O)c2nc(-c3ccccc3OC)cs2)c1` (configuration not stated) the Potency was “inactive”.
For `COc1ccc(NC(=O)Cn2nnc(C(=O)NCCc3ccc(OC)c(OC)c3)c2N)cc1`, the Potency was “inactive”.
With `COCc1c(C(=O)N/N=C\c2cccnc2)nnn1-c1nonc1N` the Potency was “inactive”.
In the case of `CCCCN(C)CCNC(=O)C1CCCN(S(=O)(=O)c2cccc3nsnc23)C1` (configuration not stated), the Potency was “inactive”.
In the case of `CC(C)c1ccc(OCC(O)Cn2cnc3ccccc32)cc1` (configuration not stated), the Potency was 14.6 µM (active).
With `Cc1ccc(S(=O)(=O)N(C)CC(=O)OCC(=O)Nc2ccccc2)cc1` the Potency was “inactive”.
In the case of `Cc1cccc(C(=O)OC(C)CN2CCCC2)c1` (configuration not stated), the Potency was “inactive”.
With `O=C(CN(C(=O)CNC(=O)c1cccs1)c1cccc(F)c1)NC1CCCCC1` the Potency was “inactive”.
For `O=C(O)CC/C(=C\c1cc2c(cc1Br)OCO2)c1nc2ccccc2s1`, the Potency was “inactive”.
With `Cc1ccnc(NS(=O)(=O)c2ccc(NC(=O)c3ccc(S(=O)(=O)N(C)C)cc3)cc2)n1` the Potency was “inactive”.
For `O=C(N/N=C/c1ccccn1)C12CC3CC(CC(C3)C1)C2`, the Potency was “inactive”.
With `Cc1ccc(CNC(=O)CSc2nnc3c(n2)[nH]c2ccc(F)cc23)cc1` the Potency was “inactive”.
In the case of `Cc1ccc(NC(=S)NCc2ccccc2Cl)c(C)c1`, the Potency was 20.6 µM (active).
For `Cc1ccc(/C=N/NC(=O)CSc2nc3ccccc3o2)cc1`, the Potency was 23.1 µM (active).
With `O=C1OCCOC2CCCc3oc(-c4ccccc4)c1c32` (configuration not stated) the Potency was “inactive”.
For `COc1cccc(C(O)Cc2nc3ccccc3n2C)c1OC` (configuration not stated), the Potency was “inactive”.
With `CCc1nc2nc(C)c(NS(=O)(=O)c3ccc4c(c3)CCCC4)c(=O)n2[nH]1` the Potency was “inactive”.
With `CN(C)CCNC(=O)c1ccc(Cl)c2cc3ccccc3nc12` the Potency was 0.146 µM (active).
In the case of `OC(CBr)CN1CCCCC1` (configuration not stated), the Potency was “inactive”.
For `Nc1nnc(SCC(=O)NCC(=O)Nc2ccc(F)c(F)c2F)s1`, the Potency was “inactive”.
In the case of `Cc1nn(CC(=O)N2CCCCC2)c(=O)c2nn(-c3ccccc3)c(C)c12`, the Potency was “inactive”.
For `COc1ccc(C2c3c(oc4ccccc4c3=O)C(=O)N2Cc2ccc3c(c2)OCO3)cc1` (configuration not stated), the Potency was “inactive”.
For `CCC(Oc1ccccc1)C(=O)NCc1cccnc1` (configuration not stated), the Potency was “inactive”.
For `CCOC(=O)C1(Cc2cccc(OC)c2)CCCN(S(=O)(=O)c2cccnc2)C1` (configuration not stated), the Potency was “inactive”.
With `COc1ccc(/C=C/c2nnc(NC(=O)C(C)C)s2)cc1` the Potency was “inactive”.
With `O=C1CCN(CCCc2ccccc2)CCN1CCO` the Potency was “inactive”.
With `O=C(NCCCn1ccnc1)c1cc(-c2ccccc2)on1` the Potency was 7.31 µM (active).
With `CC1CCCCN1S(=O)(=O)c1ccc(S(=O)(=O)N(CC(=O)Nc2ccccc2)Cc2cccs2)cc1` (configuration not stated) the Potency was 25.9 µM (active).
For `COc1ccc(C(=O)CSc2nccc(=O)[nH]2)cc1`, the Potency was “inactive”.
For `COc1ccc(S(=O)(=O)N2CCN(C(=S)NCC3CCCO3)CC2)cc1OC` (configuration not stated), the Potency was “inactive”.
In the case of `O=C(Nc1ccccc1)C1CCN(C(=O)c2ccc(Br)cc2)CC1`, the Potency was “inactive”.
For `CNC(=O)NC(=O)CSc1nnc(-c2ccc(F)cc2)n1CC1CCCO1` (configuration not stated), the Potency was “inactive”.
With `Cc1cc(C)n2c(Nc3c(C)cccc3C)c(CCc3ccccc3)nc2n1` the Potency was 16.4 µM (active).
For `COc1ccccc1NC(=O)COC(=O)Cc1ccc(S(=O)(=O)N2CCCCC2)s1`, the Potency was “inactive”.
